# Compound activity deposited in PubChem BioAssay by National Center for Advancing Translational Sciences (NCATS).
# CCT modulator: High-Throughput Screening for Modulators of Cytosolic Chaperonin Activity | purified chaperonin ATPase assay, HTRF ADP detection, 30 min | AID 651819, 2012 | hit rate 0.3% among 360,000 | activity change, % (test concentration not listed), hits read low; in the data active = activity change below about -30%; also: % is scaled to controls: 0 for no effect and ±100 for the full control effect
#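 ATPase activity: ADP formed was measured by HTRF Transcreener (665/615 nm ratio) after 30 min at 37 deg C with 10 uM ATP. Compounds screened at one 76 uM concentration against 40 or 20 nM TRiC in Tris pH 7.4/KCl/MgCl2/DTT buffer.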
# Abeta rescue: qHTS for compounds that reverse cellular toxicity of Amyloid beta (A-beta) peptide in yeast: Primary Screen. yeast expressing A-beta42, growth rescue, OD600, 48 h; response scale: 0% DMSO, 100% iron-clioquinol control. Potency, µM (top dose mostly 46.1 µM), usual class: activators. hit rate 0.063% among 410,000; also: potency is read from the fitted curve at half-maximal effect; nearly all actives have a fitted effect of over 55% in size
#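 Yeast growth medium received pinned compounds, then yeast cells expressing toxic A-beta were added; plates incubated at 30 C for 48 hr. Growth read as absorbance at 600 nm, normalized to DMSO and equimolar FeCl3 plus clioquinol controls.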
# MmCpn inh: Inhibitors of TCP-1 ring complex (TRiC) of Methanococcus maripaludis (MmCpn): qHTS; purified Mm-Cpn ATPase, ADP Transcreener TR-FRET; hit rate 0.031% among 330,000; Chaperonin Mm-Cpn (Methanococcus maripaludis); Potency, µM (highest dose often 76.9 µM), without a hit: at the highest dose activity, negative = inhibition, hits mostly inhibitors; also: potency is read from the fitted curve at half-maximal effect; % is scaled to controls: 0 for no effect and ±100 for the full control effect; nearly all actives have a fitted effect of over 80% in size
#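 ATPase read-out: TR-FRET ADP immunoassay (anti-ADP Eu cryptate vs ADP-d2), ex 320 nm, em 590/665 nm; signal drops as ADP forms. Enzyme 25 nM, ATP 10 uM, 30 min at 37°C after 10 min compound preincubation.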
# aSyn rescue: qHTS of alpha-syn Inhibitors; Yeast expressing alpha-synuclein, growth rescue, BacTiter-Glo, 24 h; Potency, µM (series often up to 46.1 µM), without a hit: at the highest dose growth rescue (activation), hits mostly activators; hit rate 0.14% among 370,000; AID 652106, 2013; also: potency is read from the fitted curve at half-maximal effect; % of control where 0% means no effect; nearly all actives have a fitted effect of over 65% in size
#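 Rescue of yeast growth: cells expressing toxic alpha-synuclein, induced in galactose at OD600 0.02, incubated with compound 24 h at 30 C. ATP luminescence quantified growth; inhibitors of toxicity appear as activators.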
# FUS yeast rescue: qHTS for Suppressors of FUS Proteinopathy: Primary screen using FUS-linked yeast assay; S. cerevisiae FUS-expressing, growth rescue, OD600, 24 h; Potency, µM (top dose mostly 76.6 µM), most hits filed as activators; hit rate 0.24% among 390,000;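 also: potency is read from the fitted curve at half-maximal effect; plate controls were DMSO vehicle for no effect and reference control for full effect; nearly all actives have a fitted effect of over 55% in size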
#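 Toxicity suppression screen in FUS-yeast. Cells induced with 2% galactose, starting OD 0.005, treated 24hr at 30C with compounds at multiple final concentrations; growth by OD600.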
# TDP-43 yeast inh: qHTS of TDP-43 Inhibitors | hit rate 1.8% among 410,000 | TDP-43 expressing yeast growth rescue, BacTiter-Glo, 24 h | AID 652104, 2013 | Potency, µM (series often up to 46.1 µM), without a hit: at the top dose growth rescue (activation), actives largely listed as activators; also: potency is read from the fitted curve at half-maximal effect; % of control where 0% means no effect; nearly all actives have a fitted effect of over 50% in size
#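 Growth rescue of TDP-43-toxic yeast measured as ATP luminescence (BacTiter-Glo). Cells grown to mid-log in raffinose, induced in galactose at OD600=0.02, exposed to compound 24 hr at 30 deg C.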
# * hit, by the source's call; i = inactive; ? = inconclusive; . = no result given; [ ] = dose if it differs, or a comment. Compounds with a hit are over-represented: about 2.3% of the library has one in this group of screens. Unless noted, calls follow the shape of the dose curve; as a rule, active = well fitted curve in the direction sought with a large enough effect; inconclusive = small, poorly fitted or top-dose-only effect, or another doubt; inactive = no such curve, though single readings can be large; an effect the other way counts as inactive or inconclusive.
SMILES,CCT modulator,Abeta rescue,MmCpn inh,aSyn rescue,FUS yeast rescue,TDP-43 yeast inh
CCc1sc(C(=O)Nc2nc(-c3ccccn3)cs2)cc1C,0,i,-7%,4.5µM*,?,?
COc1ccc(NC(=S)N2CCN(C(=O)c3ccco3)CC2)cc1,-2,i,-2%,4%,i,-1%
CCc1ccccc1NC(=O)c1cnn(-c2ccccc2)c1C,-2,i,3%,-37%,i,14µM*
COc1ccc(-c2[nH]c(-c3ccc4c(c3)OCO4)nc2-c2ccccc2)cc1,0,i,-1%,-18%,?,16µM*
Cc1cccc(C(=O)N[C@H]2CC[C@@]34CCCN3C(=O)CCC[C@H]4[C@H]2C)c1,.,.,.,.,i,.
COC(=O)C1CN(Cc2ccccc2)CCS(=O)(=O)N1Cc1cn(Cc2ccccc2Br)nn1 (configuration not stated),.,.,.,.,14µM*,.
CC1(C)N=C(SCC(=O)Nc2ccc(Cl)cc2Cl)C(c2ccccc2)=N1,2,i,0%,-13%,i,23%
Fc1ccc(-c2csc(Nc3ccccn3)n2)cc1,-1,i,3%,-18%,i,11µM*
CCOc1ccc(C=Nn2c(-c3cccc(OC(C)C)c3)n[nH]c2=S)cc1,.,.,.,.,i,.
Cc1nc(CC(=O)c2ccc(O)cc2O)cs1,-1,i,1%,-1%,i,24%
c1ccc(-c2noc(CC3CCCCC3)n2)cc1,2,i,1%,-9%,i,-7%
COc1cc(OC)c(NC(=O)CSc2nc3ccncc3[nH]2)cc1Cl,.,i,4%,.,i,23%
COc1ccc(-c2c(Cc3ccccc3)nc(NC(=O)c3ccccc3)n2C)cc1,.,.,.,.,i,.
COc1ccc(C(=O)CCC(=O)Nc2cc(C)ccc2C)cc1,.,i,.,.,i,11µM*
COc1ccc(-c2csc(Nc3cc(C)ccn3)n2)cc1OC,-2,i,-9%,-25%,i,14µM*
Cc1sc2ncnc(SCC(=O)N3c4ccccc4Sc4ccc(Cl)cc43)c2c1C,0,i,-7%,2%,.,1%
COc1ccc(N2CCN(C(=O)c3nn(C)c4c3CSc3ccccc3-4)CC2)cc1,.,i,.,.,i,13µM*
CCCC1CCC2(CC1)CCC2OC(=O)Nc1ccc2c(c1)OCO2 (configuration not stated),.,.,.,.,i,.
Cc1ccc(NC(=O)N2CCN3CCCCC3C2)cc1C (configuration not stated),.,i,.,.,i,6%
CCOC(=O)[C@]12CCCCC/C=C\1N(CCc1ccc(Cl)cc1)C(=O)[C@H]2CC(=O)NCc1cccs1,.,.,.,.,i,.
COCCSc1nnc(-c2cccnc2)n1Cc1ccccc1,.,.,.,.,i,.
CCCCc1ccc(NC(=O)CC(C)(C)C)cc1,-1,i,1%,2%,i,20µM*
FC(F)(F)c1cccc(Nc2c3c(nc4ccc(Cl)cc24)CCC3)c1,.,i,.,.,i,?
COc1cccc(C2C(C#N)=C(N)Oc3c2oc(CO)cc3=O)c1OC (configuration not stated),-1,i,0%,2%,i,13%
CN(C)S(=O)(=O)c1ccc(N2CCCC2)c(C(=O)N2CCN(S(=O)(=O)c3ccc(F)c(F)c3)CC2)c1,1,i,.,1%,28µM*,16%
SMILES,CCT modulator,Abeta rescue,MmCpn inh,aSyn rescue,FUS yeast rescue,TDP-43 yeast inh
Cc1ccc(NC(=O)Cn2c(=O)n(CCC(=O)N3CCc4ccccc4C3)c(=O)c3ccccc32)c(C)c1,.,i,.,.,i,-6%
COc1ccc(NC(=O)N2c3ccccc3CC2C)cc1OC (configuration not stated),-1,i,0%,.,i,13µM*
N/C(=N\OC(=O)c1ccc(Cl)cc1Cl)c1cccnc1,1,i,-4%,4%,i,13µM*
O=C(Nc1cccc(C(F)(F)F)c1)Nc1ccon1,-2,i,-1%,-11%,i,20µM*
CC(=O)c1cccc(Nc2cc(C)nc3nc(-c4ccccc4C)nn23)c1,.,i,.,.,i,11µM*
Cc1ccc(-n2[nH]c(C)c(/C=N/c3ccccn3)c2=O)cc1,1,i,0%,-39%,i,-34%
Cc1ccc(Cl)cc1-n1ncc2c(NC3CCCCC3)ncnc21,.,i,.,.,i,13µM*
Cc1ccc(C(=O)OCc2cc(=O)n3ccsc3n2)s1,2,i,-7%,3%,i,28%
Cc1c(C=O)c2ccccn2c1C(=O)c1ccc(Cl)c([N+](=O)[O-])c1,0,i,2%,-1%,i,5%
O=S1(=O)CC2c3ccccc3CCN2CN1Cc1ccc(F)cc1 (configuration not stated),.,.,.,.,i,.
CCOC(=O)c1sc(N)c(C(=O)Nc2ccccc2)c1C,-1,i,-21%,-7%,i,13µM*
COC(=O)c1cc(NC(=O)NC2CCCCN(Cc3ccc(Cl)cc3)C2=O)cc(C(=O)OC)c1 (configuration not stated),.,.,.,.,i,.
CCOC(=O)Cn1cc(C(=O)c2ccco2)c2ccccc21,-2,i,0%,-3%,i,18µM*
COc1ccc(NC(=O)CN(C)C(=O)c2cc3c(s2)CCCCC3)cc1,0,i,-1%,0%,i,28µM*
CC(c1ccccc1)n1cc(C(=O)NCCCN2CCCC2)nn1 (configuration not stated),.,.,.,.,i,.
N#Cc1c2ccccc2nc2ccccc12,0,i,-3%,?,i,11µM*
CC(=O)Oc1ccc(-c2csc(Nc3cccc(C)n3)n2)cc1,1,i,-1%,-24%,i,7%
CCc1noc(C)c1C(=O)N1CCN(CC(=O)OC)CC1,.,.,.,.,i,.
Cc1cccc(Nc2nc(Nc3cccc(C)c3)nc(N3CCOCC3)n2)c1,.,i,.,.,i,16µM*
CCNC(=O)n1nccc1C(C)Oc1cccc(C(F)(F)F)c1 (configuration not stated),-2,i,-1%,-8%,i,16µM*
COc1ccc(OC)c(NC(=O)Cn2cc(C(=O)c3cccs3)c3ccccc32)c1,.,i,.,.,i,11%
Cc1ccc(OCc2nnc(SCC(=O)c3ccccc3)n2-c2ccccc2)cc1,-56*,?,-1%,-14%,?,-16%
